We go through 7 molecules from PubChem BioAssay (NCI).

Some test systems named below: DU-145 prostate; K-562 leukemia; MALME-3M melanoma; MDA-MB-231 breast; RXF 393 renal; SF-268 CNS; SF-295 CNS; SF-539 CNS; UACC-257 melanoma; M14 melanoma; HCT-15 colon; HT29 colon; SNB-75 CNS; SNB-19 CNS; U251 CNS; PC-3 prostate; SK-MEL-5 melanoma; UACC-62 melanoma; LOX IMVI melanoma; SK-MEL-28 melanoma.
Experiment in all cases: NCI-60 one-dose screen, 48 h (100 = growth as untreated, 0 = no growth, -100 = all killed)
What all share (details): 10 µM unless noted

The panel holds about 83,000 compounds, 20% with a hit somewhere; the sample as a whole holds those more often.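 Plates (96-well) were seeded with cells, treated with compound at one concentration, and incubated for 48 hours before percent growth was determined.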 Unmarked numbers belong to inactive results. Active and inactive are the calls of the source. The calls were made as follows: active = growth percent below 10; inactive = the rest.

In the case of `CCOC(=O)C1CSC(C)(C(=O)OCC)N1` (stereo not given), the growth with DU-145 prostate was 108%; in the test with K-562 leukemia it was 103%; in the test on MALME-3M melanoma, 98.4%; in the test on MDA-MB-231 breast it was 107%; in the test with RXF 393 renal, 115%; in the test with SF-268 CNS, 106%. In addition, the growth in the test on SF-295 CNS was 106%; in the test with SF-539 CNS, 104%; in the test on UACC-257 melanoma, 111%; in the test with M14 melanoma, 98.7%; in the test with HCT-15 colon, 101%; in the test on HT29 colon it was 87.9%. Also, the growth was 100% in the test with SNB-75 CNS; 107% in the test on SNB-19 CNS; 106% in the test on U251 CNS; 95.1% in the test with PC-3 prostate; 101% in the test with SK-MEL-5 melanoma; 105% with UACC-62 melanoma. The growth with LOX IMVI melanoma was 98.2%; in the test on SK-MEL-28 melanoma, 107%.

With `C=C1C(=O)O[C@H]2[C@H]1CC/C(C(=O)Nc1ccc(OC)c(C(N)=O)c1O)=C\CC[C@@]1(C)O[C@@H]21`, the growth is 36.3% in the test on DU-145 prostate; 22.9% in the test on K-562 leukemia; 21% in the test with MALME-3M melanoma; 58.4% with MDA-MB-231 breast; 3.02% (active) in the test on RXF 393 renal; 86.3% in the test on SF-268 CNS. Further, the growth is 94.9% in the test on SF-295 CNS; 60.5% in the test on SF-539 CNS; 51.1% in the test with UACC-257 melanoma; 55.8% in the test with M14 melanoma; 45.8% in the test on HCT-15 colon; 36% in the test with HT29 colon. Also, the growth was 88.5% with SNB-75 CNS; 90.4% in the test on SNB-19 CNS; 82.2% in the test on U251 CNS; 95.3% in the test with PC-3 prostate; 86.7% in the test with SK-MEL-5 melanoma; 67.5% in the test with UACC-62 melanoma. Also, the growth in the test with LOX IMVI melanoma was 77.1%; in the test on SK-MEL-28 melanoma, 52.9%.

As to `CC(C(C(=O)N1CCCCC1)N1CCCCC1)N1CCCCC1` (stereo not given), the growth in the test with DU-145 prostate was 122%; with K-562 leukemia it was 94.7%; in the test on MALME-3M melanoma, 118%; in the test on MDA-MB-231 breast, 112%; in the test with RXF 393 renal, 112%; in the test with SF-268 CNS it was 115%. Also, the growth with SF-295 CNS is 117%; in the test on SF-539 CNS, 116%; in the test on UACC-257 melanoma, 101%; in the test on M14 melanoma it was 103%; in the test on HCT-15 colon, 107%; in the test on HT29 colon it was 105%. Further, the growth was 100% in the test with SNB-75 CNS; 103% in the test on SNB-19 CNS; 97.9% with U251 CNS; 107% in the test on PC-3 prostate; 112% in the test with SK-MEL-5 melanoma; 102% in the test on UACC-62 melanoma. Besides, the growth with LOX IMVI melanoma and with SK-MEL-28 melanoma was 107% each time.

In the case of `O=C1CCC(=O)N1C1CCCCC1`, the growth was 107% with DU-145 prostate; 107% in the test with K-562 leukemia; 82.6% in the test on MALME-3M melanoma; 103% in the test with MDA-MB-231 breast; 109% in the test with RXF 393 renal; 97.6% in the test on SF-268 CNS. The growth was 97.5% with SF-295 CNS; 101% with SF-539 CNS; 108% in the test on UACC-257 melanoma; 94.5% with M14 melanoma; 112% with HCT-15 colon; 112% with HT29 colon. Besides, the growth with SNB-75 CNS was 88.5%; with SNB-19 CNS it was 99.9%; in the test with U251 CNS, 107%; in the test on PC-3 prostate, 99.8%; in the test on SK-MEL-5 melanoma it was 96.8%; with UACC-62 melanoma it was 97.7%. Also, the figures for the growth with LOX IMVI melanoma and in the test on SK-MEL-28 melanoma were 98.4% and 108%, respectively.

For `Cn1cnc([N+](=O)[O-])c1N1c2ccncc2Sc2ccncc21`, the growth is 108% with DU-145 prostate; 83.2% with K-562 leukemia; 84% with MALME-3M melanoma; 85.1% with MDA-MB-231 breast; 100% in the test on RXF 393 renal; 101% with SF-268 CNS. The growth is 86.7% in the test with SF-295 CNS; 96.3% in the test on SF-539 CNS; 101% with UACC-257 melanoma; 101% in the test with M14 melanoma; 99% in the test with HCT-15 colon; 137% in the test on HT29 colon. Also, the growth in the test on SNB-75 CNS was 233%; in the test with SNB-19 CNS it was 94.7%; with U251 CNS it was 88.7%; in the test on PC-3 prostate, 93.3%; with SK-MEL-5 melanoma, 91.7%; in the test with UACC-62 melanoma, 81%. The results for the growth with LOX IMVI melanoma and in the test on SK-MEL-28 melanoma were 78.5% and 149%, respectively.

In the case of `NC(=O)C1=C[C@H]2[C@H]3C=C[C@@]2(O)C(=O)O[C@@H]3O1`, the growth with DU-145 prostate was 45.9%; with K-562 leukemia, 61.8%; in the test with MALME-3M melanoma it was 4.54% (active); in the test on MDA-MB-231 breast it was 61.5%; in the test on RXF 393 renal, 8.42% (active); in the test with SF-268 CNS, 58.2%. Moreover, the growth was 88.5% in the test on SF-295 CNS; 65.6% in the test on SF-539 CNS; 28.9% in the test on UACC-257 melanoma; 32% in the test with M14 melanoma; 44.8% in the test on HCT-15 colon; 47% in the test with HT29 colon. Moreover, the growth in the test on SNB-75 CNS was 76.7%; in the test with SNB-19 CNS, 82%; in the test with U251 CNS, 63.1%; with PC-3 prostate, 59.1%; in the test with SK-MEL-5 melanoma, 60.7%; in the test with UACC-62 melanoma, 35.5%. Moreover, the growth is 22.9% in the test with LOX IMVI melanoma and 25.2% in the test on SK-MEL-28 melanoma.

With `COc1ccc(C2=NN(C(=O)COc3ccc(Cl)cc3)C(O)(c3cc(F)c(Cl)cc3Cl)C2)cc1` (stereo not given), the growth is 105% with DU-145 prostate; 82.4% with K-562 leukemia; 85.8% in the test with MALME-3M melanoma; 105% with MDA-MB-231 breast; 94.1% in the test with RXF 393 renal; 102% in the test with SF-268 CNS. For the same molecule, the growth in the test with SF-295 CNS is 80.6%; with SF-539 CNS it was 89.3%; in the test with UACC-257 melanoma it was 98.6%; with M14 melanoma, 85.2%; with HCT-15 colon, 98.6%; with HT29 colon it was 99.4%. The growth with SNB-75 CNS is 88.2%; in the test on SNB-19 CNS, 94.7%; in the test with U251 CNS it was 104%; with PC-3 prostate, 75%; with SK-MEL-5 melanoma it was 114%; in the test with UACC-62 melanoma, 111%. The growth in the test on LOX IMVI melanoma was 83.8%; in the test with SK-MEL-28 melanoma it was 103%.
